Reference: PubChem BioAssay (EPA / NIEHS)
Active and inactive are the calls of the source. How the source made its calls: active means hit-call score of the fitted dose curve at least 0.9, where 1 is the maximum; inactive means score below 0.9.

Each compound was assayed against Heat shock factor protein 1 (Homo sapiens) (UniProt Q00613) (assay: ATG_HSE_CIS: Attagene CIS-FACTORIAL HepG2 Assay for human Heat Shock Transcription Factor 1 (HSE) (AID 2282953)). Conditions: HepG2 HSE cis-reporter, Attagene RNA transcription; actives raise or lower the signal.
Sequence of Heat shock factor protein 1 (Homo sapiens) (Q00613 whole entry, looked up): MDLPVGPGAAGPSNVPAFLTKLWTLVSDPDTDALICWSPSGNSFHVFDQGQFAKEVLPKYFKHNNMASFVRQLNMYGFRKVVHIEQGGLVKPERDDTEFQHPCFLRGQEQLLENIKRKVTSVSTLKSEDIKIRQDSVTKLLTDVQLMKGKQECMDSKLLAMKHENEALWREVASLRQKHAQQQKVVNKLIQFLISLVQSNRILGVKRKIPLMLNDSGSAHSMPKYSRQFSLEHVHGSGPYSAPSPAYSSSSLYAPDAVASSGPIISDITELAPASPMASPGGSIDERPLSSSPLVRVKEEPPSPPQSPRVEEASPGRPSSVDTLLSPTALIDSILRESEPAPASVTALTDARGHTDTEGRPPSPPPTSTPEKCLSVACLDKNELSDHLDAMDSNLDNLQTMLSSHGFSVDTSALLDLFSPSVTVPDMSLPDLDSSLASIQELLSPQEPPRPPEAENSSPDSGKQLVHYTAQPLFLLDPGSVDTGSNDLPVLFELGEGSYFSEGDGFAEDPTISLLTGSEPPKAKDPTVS
Protocol: ATG_CIS is a cell-based, multiplexed-readout assay that uses HepG2, a human liver cell line, with measurements taken at 24 hours after chemical dosing in a 24-well plate.ATG_HSE_CIS is one of 52 assay component(s) measured or calculated from the ATG_CIS assay. It is designed to make measurements of mRNA induction, a form of inducible reporter, as detected with fluorescence intensity signals by Reverse transcription polymerase chain reaction (RT-PCR) and Capillary electrophoresis technology.Data from the assay component ATG_HSE_CIS was analyzed into 1 assay endpoint. This assay endpoint, ATG_HSE_CIS, was analyzed with bidirectional fitting relative to DMSO as the negative control and baseline of activity. Using a type of inducible reporter, measures of mRNA for gain or loss-of-signal activity can be used to understand the reporter gene at the transcription factor-level as they relate to the gene HSF1. Furthermore, this assay endpoint can be referred to as a primary readout, because this assay has produced multiple assay endpoints where this one serves a reporter gene function. To generalize the intended target to other relatable targets, this assay endpoint is annotated to the dna binding intended target family, where the subfamily is heat shock protein.
Human liver HepG2 cells are transiently transfected with multiple reporter transcription units (MRTUs) in 6-well plates using FuGene 6 reagent (Roche; 3 ml FuGene/1 mg DNA). The MRTU constructs are regulated by a cis-regulating element (promoter). […] A major difference between the CIS and TRANS system is that in CIS activities of endogenous TFs are measured, whereas the TRANS assay evaluates changes in activities of exogenous, chimeric NR-Gal4 proteins. […] At the end of 24 hour incubation, total RNA was isolated using TriZol reagent (Invitrogen). The isolated RNA is then reverse-transcribed using oligo(dT) primer and Mo-MLV reverse transcriptase (Invitrogen) with DNAse I (Ambion) treatment for 30 min. The one-tenth of the produced cDNA was amplified by PCR using Taq DNA polymerase (Invitrogen) and two reporter sequence-specific primers. The PCR products were fluorescently labeled by primer extension with 6-arboxyfluorescein (6-FAM) 5'-labeled reporter sequence-specific primer (2 min at 95 C, 20 s at 68 C and 10 min at 72 C) and these products were digested with 5U of HpaI (New England Biolabs) for 2h at 37 C. The fragments were purified using Qiaquick PCR columns (Qiagen), analyzed on an ABI 3130xL genetic analyzer (Applied Biosystems) with peak positions identified by using a set of X-rhodamine (ROX)-labeled MapMarker1000 molecular weight standards (BioVentures). The raw capillary electrophoresis data was processed using Attagraph software (Attagene).
CC1=CC2C3C=CC(C3)C2C1C (stereo not given) was tested, and the outcome was “inactive”.
In the case of O=C(Cl)C(F)(F)C(F)(F)C(F)(F)C(F)(F)C(F)(F)C(F)(F)C(F)(F)F, the outcome is reported as “inactive”.
For OCC(O)CC(F)(F)C(F)(F)C(F)(F)C(F)(F)C(F)(F)C(F)(F)C(F)(F)C(F)(F)F (stereo not given), the outcome was “inactive”.
For O=C(O)CCC(F)(F)C(F)(F)C(F)(F)C(F)(F)C(F)(F)C(F)(F)C(F)(F)F, the outcome was “inactive”.
For CC(C)OC=O, the outcome was “inactive”.
For CC(C)(C)C(=O)C1C(=O)c2ccccc2C1=O, the outcome was “inactive”.
In the case of C=C(C)CCCC, the outcome is reported as “inactive”.
With CSc1ccc(Cl)cc1 the outcome was “inactive”.
With N#CCCOCCC#N the outcome was “inactive”.
In the case of O=S(=O)(O)c1ccc(Cl)cc1, the outcome is reported as “inactive”.
CC(=O)C=O was tested, and the outcome was “inactive”.
With O=c1[nH]cccc1O the outcome was “inactive”.
For C=CC(=O)OCCC(F)(F)C(F)(F)C(F)(F)C(F)(F)F, the outcome was “inactive”.
In the case of O=C(O)C(F)(F)C(F)(F)C(F)(F)OC(F)(C(F)(F)F)C(F)(F)F, the outcome is reported as “inactive”.
Cc1ccc(O)cn1 was tested, and the outcome was “inactive”.
Nc1cc([N+](=O)[O-])cc(Cl)c1O was tested, and the outcome was “inactive”.
In the case of Nc1c(Br)cc([N+](=O)[O-])cc1Br, the outcome is reported as “inactive”.
In the case of Brc1ccccn1, the outcome is reported as “inactive”.
In the case of CCCCCCCCCc1ccc(OCCO)cc1, the AC50 is reported as 16.8 µM (active).
OCCCc1cccnc1 was tested, and the outcome was “inactive”.
With O=S(=O)(O)CCC(F)(F)C(F)(F)C(F)(F)C(F)(F)C(F)(F)C(F)(F)C(F)(F)C(F)(F)F the outcome was “inactive”.
For O=C(O)C(F)(F)C(F)(F)C(F)(F)C(F)(F)C(F)(F)C(F)(F)C(F)F, the outcome was “inactive”.
CCC(=O)OC(C)c1ccccc1 (stereo not given) was tested, and the outcome was “inactive”.
With CCCCCCCCCCCCCC[P+](CCCC)(CCCC)CCCC the AC50 was 0.82 µM (active).
With CCCCCCCC/C=C\CCCCCCCC(=O)N(C)CC(=O)O the outcome was “inactive”.
For COCCOCCC[Si](C)(O[Si](C)(C)C)O[Si](C)(C)C, the AC50 was 20.3 µM (active).
With O=C1OC(=O)c2ccc3c4c(ccc1c24)C(=O)OC3=O the outcome was “inactive”.
In the case of NC(O)(C(F)(F)F)C(F)(F)F, the outcome is reported as “inactive”.
For OCCCC(F)(F)C(F)(F)C(F)(F)C(F)(F)C(F)(F)C(F)(F)C(F)(F)C(F)(F)F, the outcome was “inactive”.
For Cc1cc(O)c(C(C)(C)C)cc1C(C)(C)C, the outcome was “inactive”.
In the case of CCC(Cc1c(I)cc(I)c(N)c1I)C(=O)O (stereo not given), the outcome is reported as “inactive”.
In the case of OC(O)C(F)(F)C(F)(F)F, the outcome is reported as “inactive”.
With CCC(C)CO (stereo not given) the outcome was “inactive”.
In the case of Cc1cnccn1, the outcome is reported as “inactive”.
With Oc1ccc2c(c1)CCC2 the outcome was “inactive”.
In the case of CCOC(=O)CC(=O)C(F)(F)C(F)(F)F, the outcome is reported as “inactive”.
O=C(O)C(F)(F)C(F)(F)C(F)(F)C(=O)O was tested, and the outcome was “inactive”.
With C=CC(=O)OCC(F)(F)C(F)(F)C(F)(F)COC(=O)C=C the outcome was “inactive”.
CC(C)C(=O)OCc1ccccc1 was tested, and the outcome was “inactive”.
In the case of Cc1ccc2c(c1)OCC(=O)CO2, the outcome is reported as “inactive”.
